# Experimental data as given in PMC4336329 (PLoS ONE, 2015).
# Hit rate of the full screen: of about 310,000 compounds, about 14,000 (4.5%) showed an effect of 50% or more. Effects have a minus sign here. Only a selection was taken, and strong results are over-represented in it overall.
# Target: human ether-à-go-go-related gene (hERG) potassium channel (human, UniProt Q12809)
# Experiment: primary screen, population patch clamp on CHO cells stably expressing hERG; higher = less effect of the substance
# 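Note: peak tail current of the secondary pulse compared with the same well before compound.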
# Sequence of human ether-à-go-go-related gene (hERG) potassium channel (Q12809 whole entry, looked up): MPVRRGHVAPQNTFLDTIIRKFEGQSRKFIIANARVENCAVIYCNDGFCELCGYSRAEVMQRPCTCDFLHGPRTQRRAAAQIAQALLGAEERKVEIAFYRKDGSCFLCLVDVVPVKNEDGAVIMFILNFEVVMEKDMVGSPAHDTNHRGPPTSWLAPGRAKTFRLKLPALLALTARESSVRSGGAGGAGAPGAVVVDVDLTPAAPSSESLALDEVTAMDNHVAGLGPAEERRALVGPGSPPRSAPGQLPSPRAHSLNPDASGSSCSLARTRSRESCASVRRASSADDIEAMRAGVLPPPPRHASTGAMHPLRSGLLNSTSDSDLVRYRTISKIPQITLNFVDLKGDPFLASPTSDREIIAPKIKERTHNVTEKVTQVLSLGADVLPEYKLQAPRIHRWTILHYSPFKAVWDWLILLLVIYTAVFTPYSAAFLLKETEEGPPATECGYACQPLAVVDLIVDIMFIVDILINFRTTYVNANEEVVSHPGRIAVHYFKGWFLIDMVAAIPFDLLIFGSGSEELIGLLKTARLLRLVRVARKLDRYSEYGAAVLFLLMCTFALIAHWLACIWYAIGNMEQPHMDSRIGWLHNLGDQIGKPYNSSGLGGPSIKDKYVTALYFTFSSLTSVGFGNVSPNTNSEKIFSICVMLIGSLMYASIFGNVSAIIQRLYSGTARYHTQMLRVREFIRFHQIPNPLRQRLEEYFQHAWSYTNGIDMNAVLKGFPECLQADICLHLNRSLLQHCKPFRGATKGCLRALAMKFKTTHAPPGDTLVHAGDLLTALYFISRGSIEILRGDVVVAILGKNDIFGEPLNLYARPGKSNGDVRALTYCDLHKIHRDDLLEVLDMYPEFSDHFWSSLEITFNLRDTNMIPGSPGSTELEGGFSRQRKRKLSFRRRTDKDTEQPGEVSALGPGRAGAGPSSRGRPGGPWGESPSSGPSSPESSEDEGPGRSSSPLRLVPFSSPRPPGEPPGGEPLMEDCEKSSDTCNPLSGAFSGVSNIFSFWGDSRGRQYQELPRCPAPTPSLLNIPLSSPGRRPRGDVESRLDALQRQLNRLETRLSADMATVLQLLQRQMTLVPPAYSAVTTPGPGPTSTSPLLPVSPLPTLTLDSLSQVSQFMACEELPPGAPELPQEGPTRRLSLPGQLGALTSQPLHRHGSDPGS
row,Structure (SMILES),"hERG current change (%, negative = inhibition) at 10uM [%]"
1,COc1ccccc1CC(NC(C)=O)C(=O)NC1CCN(C(=O)Nc2ccccc2F)CC1 (stereo not drawn),28.3
2,C=CCn1c(O)c(C=Nc2ccc(N(CC)CC)cc2)c(=O)[nH]c1=O,-7.13
3,COc1ccccc1/C=N/NC(=O)c1cccc(NC(=O)c2ccccc2C)c1,-4.64
4,CC(=O)N1CCN(C(=O)c2cc(C)nc3ccccc23)CC1,31.1
5,Nc1cc(-c2cccc(Br)c2)nn1Cc1ccccc1,-17.2
6,O=C(NC1CCCCC1)c1n[nH]c2c1CCCCC2,2.43
7,COc1ccc2c(c1OC)C(C1c3c(cc4c(c3OC)OCO4)CCN1C)OC2=O (stereo not drawn),-7.14
8,COc1ccccc1NC(=O)C(C)N1C(=O)c2ccccc2C1=O (stereo not drawn),5.76
9,COc1ccc(OCC(=O)N2CCN(C(=O)c3cccs3)CC2)cc1,-43.3
10,COCCN(CCOC)C(=O)c1ccc(CSc2nc3ccccc3s2)cc1,-21.8
11,S=c1[nH]nc(Cc2sc(-c3ccccc3)nc2-c2ccccc2)o1,21.6
12,CCCn1c(N2CCN(C(=O)NCc3ccccc3)CC2)nc2ccccc21,-67.9
13,O=C(c1cc(F)c(F)cc1Cl)N1CCN(c2ccc([N+](=O)[O-])c3ncccc23)CC1,-67.4
14,CC(=O)N1c2ccc(S(=O)(=O)N3CCC(C(=O)Nc4cccc(Cl)c4)CC3)cc2CC1C (stereo not drawn),15.1
15,O=C1c2ccccc2C(=O)N1n1cccc1,8.7
16,CCOC(=O)CC(NS(=O)(=O)c1ccc2[nH]cc(C(=O)O)c(=O)c2c1)c1ccc(OCC)c(OC)c1 (stereo not drawn),-1.02
17,CC(NCc1ccccc1)C1COc2ccccc2O1 (stereo not drawn),2.12
18,O=C(/C(=N\Nc1ccc([N+](=O)[O-])cc1)Sc1nnnn1-c1ccccc1)c1ccccc1,17.9
19,NNC(=O)COc1ccc(F)cc1,9.33
20,CCCCN1C(=O)NC(=O)C2(Cc3c(nc4ccccn4c3=O)N3CCc4ccccc4C32)C1=O (stereo not drawn),-16.6
21,O=C(N/N=C/c1cccnc1)c1ccc(CN2c3cccc4cccc(c34)S2(=O)=O)cc1,5.22

row,Structure (SMILES),"hERG current change (%, negative = inhibition) at 10uM [%]"
1,Fc1ccccc1CSc1nnc2ccc(-c3ccncc3)nn12,-43.1
2,COc1cccc(CN(C)CC(=O)Nc2c(C)cccc2C(C)C)c1,-12.2
3,Cc1ccc(C)c(Cn2c3ccccc3c3cnn(CC(=O)NCCCN4CCOCC4)c(=O)c32)c1,-49.7
4,CC(C)(O)C#Cc1ccc(CN2CCC(n3nccc3NC(=O)C3CC3)CC2)cc1,-19
5,O=C1OCC/C1=C\c1ccc(O)cc1,12.3
6,CC1Cc2ccccc2N1CC(=O)NC(c1ccccc1)c1ccccc1.O=C(O)C(=O)O (stereo not drawn),19.1
7,O=C(c1ccco1)N1CCN(c2nnc(-c3ccccc3)c3ccccc23)CC1,-75.8
8,Cc1ccccc1S(=O)(=O)N(CC(O)CN1CCCCC1)c1ccccc1 (stereo not drawn),-71.7
9,CCc1cc(C(=O)c2ccc(OC)cc2)c(NC(=O)CN2CCN(C)CC2)s1,-71.3
10,CC(=O)CC(C)(C)Nc1nc2cc([N+](=O)[O-])ccc2o1,0.0382
11,OCCNc1nc2nonc2nc1NCCO,11
12,Cn1c(SCC(=O)O)nnc1-c1ccc(NC(=O)c2ccc(Cl)c(Cl)c2)cc1,7
13,COc1ccc(C(=O)CSc2ccc(-c3ccco3)nn2)cc1,-78.1
14,COCC(C)NC(=O)c1ccc2c(c1)S(=O)(=O)c1ccccc1C2=O (stereo not drawn),3.96
15,COc1ccccc1N1CCN(c2ncnc3sc(C)c(-c4ccccc4)c23)CC1,14.2
16,COc1ccc(C2Nc3ccccc3C(=O)N2Cc2ccccc2)cc1 (stereo not drawn),3.75
17,Cc1ccccc1C(=O)NC(=S)NCCC1=CCCCC1,13.4
18,CCN(CC)CCCNC(=O)c1cc(Sc2nnc(C)s2)nc2ccccc12,-40.4
19,Cc1cc(C(C)(C)CC(C)(C)C)ccc1OCCOCC[N+](C)(C)Cc1ccccc1.[Cl-],-80.9
20,CCOc1cccc(CN2CCN(CCc3ccccc3)C(CCO)C2)c1O (stereo not drawn),-69.7
21,CC1(C)c2[nH]c3ccccc3c2C[C@@H]2C(=O)N(Cc3ccccc3Cl)C(=O)N21,15.4
